PubChem BioAssay (NCATS)
Results filed as inconclusive are left out. Activity calls are given as the source filed them. Calls come from the whole dose curve; as a rule, active = well fitted activation curve with a large enough effect; inconclusive = small, poorly fitted or top-dose-only effect; inactive = no such curve, though single readings can be large or run the other way.

Target: Cellular tumor antigen p53 (Homo sapiens) (UniProt P04637)
Assay: Primary qHTS for small molecule compounds that upregulate eGFP-tagged delta133p53alpha (in N-terminal) cells. (AID 2060322); note: nearly all actives have a fitted effect of over 75% in size;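 for activation: series mostly up to about 56 µM; 0% = DMSO vehicle and 100% = reference activator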
Conditions: NCI-H358 eGFP-delta133p53alpha fluorescence, 24 h; activation: active compounds read high
In short: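 NCI-H358 cells pre-induced 24 h with 10 ng/ml doxycycline to express N-terminal eGFP-delta133p53alpha, then dosed 24 h at 37C without doxycycline; fixed, Hoechst-stained, GFP intensity by laser scanning cytometry, normalized to DMSO (0%) and 57.5 uM 5-azacytidine (100%).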
Potency is the fitted concentration of half-maximal effect.

Chain of Cellular tumor antigen p53 (Homo sapiens) (P04637 whole entry, looked up): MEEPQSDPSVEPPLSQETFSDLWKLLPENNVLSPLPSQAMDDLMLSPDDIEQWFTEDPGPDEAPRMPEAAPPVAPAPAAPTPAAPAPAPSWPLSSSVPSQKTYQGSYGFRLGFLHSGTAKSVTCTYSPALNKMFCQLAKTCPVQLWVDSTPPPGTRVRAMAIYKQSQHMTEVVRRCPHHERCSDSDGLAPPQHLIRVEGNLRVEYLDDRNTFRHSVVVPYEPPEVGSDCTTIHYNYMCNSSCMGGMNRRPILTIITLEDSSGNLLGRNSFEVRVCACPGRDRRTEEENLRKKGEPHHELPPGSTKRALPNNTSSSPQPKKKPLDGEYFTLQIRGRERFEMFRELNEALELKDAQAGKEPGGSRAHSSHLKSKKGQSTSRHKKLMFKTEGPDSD

SMILES | activation | Potency
CC#C[C@]1(O)CC[C@H]2[C@@H]3C[C@H](C)C4=CC(=O)CC[C@]4(C)[C@H]3CC[C@@]21C | -4.18% (inactive) | –
CCOP(=S)(OCC)O/N=C(\C#N)c1ccccc1 | -18.6% (inactive) | –
O=c1c(C2CC(c3ccc(-c4ccc(Br)cc4)cc3)Cc3ccccc32)c(O)sc2ccccc12 (configuration not stated) | -13% (inactive) | –
CCNc1nc(Cl)nc(NCC)n1 | 8.37% (inactive) | –
CCCN(CCC)C(=O)Cc1c(-c2ccc(Cl)cc2)nc2ccc(Cl)cn12 | 29.3% (inactive) | –
CCN(CC)CCc1c[nH]c2ccccc12 | -8.47% (inactive) | –
CC(C)(N)Cc1ccccc1Cl | 10.7% (inactive) | –
C[C@]12CC[C@H]3[C@@H](CCC4=CC(=O)CC[C@@]43C)[C@@H]1CC[C@@H]2C(=O)O | 1.69% (inactive) | –
N#Cc1nn(-c2c(Cl)cc(C(F)(F)F)cc2Cl)c(N)c1S(=O)C(F)(F)F (configuration not stated) | -2.51% (inactive) | –
CCC(=O)O[C@H]1CC[C@H]2[C@@H]3CCC4=CC(=O)CC[C@]4(C)[C@H]3CC[C@]12C | -0.565% (inactive) | –
O=[N+]([O-])c1ncc[nH]1 | 15.2% (inactive) | –
CCCC1CCCCN1 (configuration not stated) | -16.4% (inactive) | –
NC(=O)CS(=O)C(c1ccccc1)c1ccccc1 (configuration not stated) | -6.21% (inactive) | –
C=CCOC(Cn1ccnc1)c1ccc(Cl)cc1Cl (configuration not stated) | 6.69% (inactive) | –
C[C@@H]1CC[C@H]2[C@@H](C)C(=O)O[C@@H]3O[C@@]4(C)CC[C@H]1[C@]32OO4 | 5.37% (inactive) | –
CCN(CC)CCOC(=O)C(C)(c1ccccc1)c1ccccc1 | -8.47% (inactive) | –
CCCCCCCCCCCC[N+](C)(C)CCOc1ccccc1 | – | 21.9 µM (active)
COC[C@H]1OC(=O)c2coc3c2[C@@]1(C)C1=C(C3=O)[C@@H]2CC[C@H](O)[C@@]2(C)C[C@@H]1OC(C)=O | 13.2% (inactive) | –
C[C@@H]1CC[C@@]2(OC1)O[C@H]1C[C@H]3[C@@H]4CC=C5C[C@@H](O[C@@H]6O[C@H](CO)[C@@H](O[C@@H]7O[C@@H](C)[C@H](O)[C@@H](O)[C@@H]7O)[C@H](O)[C@@H]6O[C@@H]6O[C@@H](C)[C@H](O)[C@@H](O)[C@@H]6O)CC[C@]5(C)[C@@H]4CC[C@]3(C)[C@@H]1[C@H]2C | 15.2% (inactive) | –
CCCOC(=O)c1cncn1C(C)c1ccccc1 (configuration not stated) | 17.5% (inactive) | –
ClCc1cccc(Cl)c1 | 5.02% (inactive) | –
C[C@]12CC[C@@H]3c4ccc(OC(=O)N(CCCl)CCCl)cc4CC[C@H]3[C@@H]1CC[C@@H]2O | 11.9% (inactive) | –
N#C[C@H](O[C@@H]1O[C@H](CO[C@@H]2O[C@H](CO)[C@H](O)[C@H](O)[C@H]2O)[C@H](O)[C@H](O)[C@H]1O)c1ccccc1 | 6.64% (inactive) | –
Clc1cccc(N2CCNCC2)c1 | 17.5% (inactive) | –
Nc1ccccc1C(=O)OCC(O)CO (configuration not stated) | -5.02% (inactive) | –
COc1cccc([C@@]2(O)CCCC[C@@H]2CN(C)C)c1 | 13.4% (inactive) | –
C[C@@]12OC(=O)[C@]1([C@@H](O)[C@@H]1C=CCCC1)NC(=O)[C@H]2CCCl | – | 2.73 µM (active)
